Laboratory results taken from PubChem BioAssay (NCI).
The panel holds about 83,000 compounds, 20% with a hit somewhere; the sample as a whole holds those more often.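 Results are percent growth after 48 hours of single-concentration exposure. 100 means growth as in untreated cells, lower positive values show inhibition; negative values down to -100 show cell death.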 The source made the active and inactive calls. The calls were made as follows: active = growth percent below 10; inactive = the rest.

Assays:
Test in all cases: NCI-60 one-dose screen, 48 h (100 = growth as untreated, 0 = no growth, -100 = all killed)
Details in all cases: 10 µM unless noted
[1] = system: HCT-15 colon
[2] = system: HT29 colon
[3] = system: SNB-75 CNS
[4] = system: SNB-19 CNS
[5] = system: U251 CNS
[6] = system: PC-3 prostate
[7] = system: SK-MEL-5 melanoma
[8] = system: UACC-62 melanoma
[9] = system: LOX IMVI melanoma
[10] = system: SK-MEL-28 melanoma
[11] = system: SK-MEL-2 melanoma
[12] = system: EKVX NSCLC
[13] = system: SN12C renal
[14] = system: TK-10 renal
[15] = system: ACHN renal
[16] = system: CAKI-1 renal
[17] = system: A498 renal
[18] = system: CCRF-CEM leukemia
[19] = system: MOLT-4 leukemia
[20] = system: UO-31 renal

Measured: growth

O=C1c2cc(S(=O)(=O)O)ccc2C(=O)c2c1cccc2[N+](=O)[O-]
inactive: [1] 110% | [2] 104% | [3] 110% | [4] 106% | [5] 99.2% | [6] 96.3% | [7] 114% | [8] 110% | [9] 103% | [10] 121% | [11] 108% | [12] 120% | [13] 103% | [14] 116% | [15] 111% | [16] 102% | [17] 103% | [18] 97.8% | [19] 100%

O=c1c2c(=NCCN3CCCC3)cc3c(=O)n(CCCN4CCOCC4)c(=O)c4ccc(c(O)n1CCCN1CCOCC1)c2c4-3
active: [1] -11.8% | [2] -16.9% | [3] -88.8% | [4] 1.06% | [5] 5.11% | [6] -20.8% | [7] -14.9% | [8] -49.7% | [9] -6.84% | [10] -32.9% | [11] -27.2% | [12] -12.8% | [13] 4.69% | [20] 0.795% | [15] 2.23% | [16] 8.73% | [17] -78.9% | [18] 1.35% | [19] 2.58%

O=C(N/N=C(\CS(=O)(=O)c1ccccc1)c1cc2cc(Br)ccc2oc1=O)c1ccccc1
inactive: [1] 99.8% | [2] 103% | [3] 89.8% | [4] 103% | [5] 97.7% | [6] 95.5% | [7] 103% | [8] 95.2% | [9] 99.1% | [10] 99.3% | [11] 105% | [12] 94.2% | [13] 96.1% | [20] 94.4% | [14] 108% | [15] 103% | [16] 90.6% | [18] 131% | [19] 140%

CCOC(=O)n1cc(C2=C(c3cn(C)c4ccccc34)COC2=O)c2ccccc21
active: [2] 9.6% | [7] -7.08% | [17] -14.3%
inactive: [1] 12.2% | [3] 26.4% | [4] 30.5% | [5] 14.9% | [6] 28.3% | [8] 26.1% | [9] 18.7% | [10] 47.7% | [11] 57.8% | [12] 45.2% | [13] 23.9% | [20] 34.8% | [15] 26.6% | [16] 13.2% | [18] 16.8% | [19] 18.3%

O=c1c2cc(F)ccc2oc2c(NCCNCCO)nc3ccccc3c12
active: [19] -0.96%
inactive: [1] 28.1% | [2] 16.7% | [3] 50.2% | [4] 45.1% | [5] 36.1% | [6] 38.6% | [7] 61.6% | [8] 77.7% | [9] 13.8% | [10] 50.2% | [11] 84.7% | [12] 50.9% | [13] 37.7% | [20] 37.1% | [14] 71.3% | [15] 19.1% | [16] 30.2% | [18] 30.9%

c1ccc(-c2n(Cc3ccc4ccccc4n3)c3ccccc3[n+]2Cc2ccc3ccccc3n2)cc1
active: [2] 0.506% | [3] -21.5% | [6] 5.27% | [7] -95.9% | [8] -45% | [9] -75.8% | [10] -4.75% | [11] -20.7% | [13] 2.63% | [16] -17.6% | [17] -16.4% | [19] -16.9%
inactive: [1] 47.9% | [4] 10.6% | [5] 12.1% | [12] 13.5% | [20] 27.8% | [15] 34.2% | [18] 12.5%

c1ccc(-c2n(Cc3ccc4ccccc4c3)c3ccccc3[n+]2Cc2ccc3ccccc3c2)cc1
active: [1] -31.9% | [2] -68.1% | [3] -43.9% | [4] -16.4% | [5] -73.3% | [6] -30.5% | [7] -98.1% | [8] -82.9% | [9] -97.3% | [10] -43.7% | [11] -36.1% | [12] 3.45% | [13] -79.4% | [20] -79.7% | [15] -4.48% | [16] -44.7% | [17] -40.6% | [18] 2.6% | [19] -21.8%

Cl.Fc1c[c-]c(-c2ccccn2)c(F)c1.[Pt].c1ccc([PH+](CC[PH+](c2ccccc2)c2ccccc2)c2ccccc2)cc1
active: [1] -76.2% | [2] -73.5% | [3] -94.2% | [4] -76.4% | [5] -62.2% | [6] -70.1% | [7] -99.3% | [8] -81% | [9] -82.4% | [10] -94.1% | [11] -76.8% | [12] -99.2% | [13] -75.8% | [20] -92.4% | [14] -83.7% | [15] -97.9% | [16] -83.5% | [18] -43% | [19] -26.8%

COc1cccc(OC(=O)c2ccccc2)c1OC(=O)c1ccccc1
inactive: [1] 70.9% | [2] 85.3% | [3] 55.3% | [4] 73.5% | [5] 49.2% | [6] 77% | [7] 56.9% | [8] 66% | [9] 63% | [10] 84.7% | [11] 57.6% | [12] 95.4% | [13] 76.7% | [14] 87.7% | [15] 98.3% | [16] 75.2% | [17] 88.9% | [18] 87.6% | [19] 79.5%

Clc1ccc(C2=Nc3cccc4cccc(c34)N2)cc1Cl
inactive: [1] 70.2% | [2] 101% | [3] 77.5% | [4] 70.3% | [5] 104% | [6] 65.8% | [7] 91.6% | [8] 109% | [9] 84% | [10] 104% | [11] 96.2% | [12] 91.1% | [13] 110% | [20] 72.3% | [14] 97.9% | [15] 94.7% | [18] 67.4%

O=C(C[Si](CC(=O)c1cccc(C(F)(F)F)c1)CC(=O)c1cccc(C(F)(F)F)c1)c1cccc(C(F)(F)F)c1
inactive: [1] 99.1% | [2] 62.8% | [3] 90.8% | [4] 101% | [5] 51.6% | [7] 99.8% | [8] 66.7% | [9] 73.2% | [10] 98.6% | [11] 94.1% | [12] 36.7% | [13] 69.5% | [20] 31.4% | [15] 79.1% | [16] 41.7% | [17] 60.4% | [18] 14.4%
active: [6] -14.7% | [19] -19.2%

NS(=O)(=O)c1ccc(C(=O)N/N=C(\CS(=O)(=O)c2ccccc2)c2cc3cc(Br)ccc3o2)cc1
inactive: [1] 99.5% | [2] 97.4% | [3] 56.1% | [4] 69.9% | [5] 96.1% | [6] 94.4% | [7] 85.6% | [8] 82% | [9] 94.7% | [10] 98.4% | [11] 100% | [12] 103% | [13] 89% | [20] 101% | [14] 107% | [15] 99.3% | [16] 89.9% | [18] 118% | [19] 137%

COc1ccc(NS(=O)(=O)c2ccc(-c3cnc(C4CC4)o3)cc2)cc1
inactive: [1] 29.7% | [2] 19% | [3] 44.9% | [4] 67.8% | [5] 56.5% | [6] 67% | [7] 51.3% | [8] 49.4% | [9] 50.8% | [10] 66.3% | [11] 46.6% | [12] 69.9% | [13] 81.5% | [14] 79.8% | [15] 80.6% | [16] 48.3% | [18] 76.2% | [19] 48.6%

COc1ccc(S(=O)(=O)c2ccc(C(N)=O)cc2)cc1NC(=O)c1[nH]c(C)c2c1CCCCC2=O
inactive: [1] 99.6% | [2] 32.6% | [4] 60.2% | [5] 38.6% | [6] 68% | [7] 48.5% | [8] 17% | [9] 32% | [10] 67.5% | [11] 74.1% | [12] 75% | [13] 76.7% | [14] 81.1% | [15] 101% | [16] 93.4% | [17] 11.1% | [18] 56.6% | [19] 49.4%
active: [3] -13.8%

C=C(C)COC(=O)c1ccccc1C(=O)OCC1(C)CO1 (stereo unspecified)
inactive: [1] 107% | [2] 107% | [3] 92.9% | [4] 101% | [5] 102% | [6] 104% | [7] 105% | [8] 92.8% | [9] 84.5% | [10] 117% | [11] 97.5% | [12] 103% | [13] 95.9% | [14] 102% | [15] 105% | [16] 96.6% | [17] 108% | [18] 97.2% | [19] 99.7%

O=C1CC(c2ccsc2)c2snc(-c3ccc(Cl)cc3)c2N1 (stereo unspecified)
active: [2] 3.6% | [3] -6.98%
inactive: [1] 21.9% | [4] 64.4% | [5] 27.7% | [6] 24% | [7] 18.1% | [8] 30.8% | [9] 51.8% | [10] 45.4% | [11] 27.3% | [13] 54% | [20] 48.4% | [14] 53.8% | [15] 53% | [16] 26.6% | [17] 24.2% | [18] 16.3% | [19] 14.5%
